Records with an inconclusive call do not appear. Where a call stands in place of a potency, no number is given. Activity calls are given as the source filed them. Calls come from the whole dose curve; as a rule, active = well fitted cell-killing curve with a large enough effect; inconclusive = small, poorly fitted or top-dose-only effect; inactive = flat fitted curve, though single readings scatter.
Assay: Quantitative highthroughput screen to assess conditional lethalithy of NOMO1 cells grown in RPMI1640 with dialyzed fetal bovine serum (RPMI+ds) (AID 1963877); note: nearly all actives have a fitted effect of over 30% in size
Details: NOMO1 in RPMI+dialyzed FBS viability, ATP luminescence, 48 h; series mostly up to 45.8 µM
Excerpt: Assay Provider: Jason Cantor Ph.D.
Department of Biochemistry
University of Wisconsin-Madison, Madison, WI, USA
Chemical screening studies have identified drug sensitivities across hundreds of cancer cell lines but most putative therapeutics fail to translate. Discovery and development of drug candidates in models that more accurately reflect nutrient levels in human blood is a major challenge. Here we performed high-throughput screens in conventional versus Human Plasma-Like Medium (HPLM) to identify compounds that were "missed" when screening using the artificial culture condition. Sets of conditional anticancer compounds spanned phases of clinical development and included non-oncology drugs were assessed. […] We also traced conditional phenotypes for several chemotherapeutics to availability of HPLM-specific metabolites and confirmed others for compounds whose reported targets are encoded by nonessential genes. Our findings establish generalizable strategies for exploiting conditional lethality in HPLM to reveal therapeutic candidates and mechanisms of action in cancer cells.
Described herein are the results of each viability screens against three cell lines: NOMO1 (an acute myeloid leukemia cell line); P12-Ichikawa (a T-cell acute lymphoblastic leukemia); and SEM (a B-cell ALL). Each assay was screened using 3 different cell culture media: homemade human plasma-Like medium with 10% dialyzed fetal bovine serum (HPLM+ds); RPMI1640 with 10% untreated FBS and 5mM glucose (RPMI+s); and RPMI1640 with 10% dialyzed fetal bovine serum and 5 mM glucose (RPMI+ds).
PROTOCOL TABLE (as described by Inglese J, Shamu CE and Guy RK. 2007)
SEQUENCE No. (e.g., 1, 2, 3, etc.); […] (e.g., Cells, Incubation, Reagent, etc.); VALUE and DESCRIPTION.
1; Cells; 5 uL; white, solid bottom 1536-well Greiner assay plate.
2; Compounds; 23 nL; Kalypsis pin tool (Wako USA) equipped with a 1536-well pin head to transfer to the assay plates.
3; Incubation; 48 hours; 37C incubation.
4; Reagent; 3 uL; CellTiter Glo (Promega).
5; Incubation; 5 min, room temperature
6; Detection; Luminescence, Viewlux PerkinElmer.
NOTES (numbers refer to Sequence numbers above)
1. Briefly, 5 ul of cell reagent was dispensed using a Multidrop Combi Dispenser. The NOMO1 and SEM cells were plated at 500 cells/well and the P12-Ichikawa line at 1000 cells/well.
2. After seeding the cells, 23 nL of MIPE 4.1 library compounds (in DMSO) were added to each plate using a Kalypsys 1536 Pintool dispenser. Bortezomib at final concentration of […] and DMSO were added to each plate as positive and negative controls respectively. For each screen, MIPE 4.1 compounds were added over an eleven-point concentration range […] in 3-fold dilutions.
3. Each plate was covered with a stainless steel gasketed lid to prevent evaporation and incubated for 48 hour at 37C, 95% relative humidity, and 5% CO2.
4-5. Three microliter CellTilter-GloTM luminescent substrate mix (Promega) reagent was added to the assay plate and incubated at room temperature for 5 min.
6. The luminescence signal was measured using a ViewLux (PerkinElmer) multiplate reader with a 2 second exposure time per plate. Data for each compound were normalized as percent viability such that measurements for DMSO and the empty well controls in each plate were defined as 100% and 0%, respectively.
Potency is the fitted concentration of half-maximal effect.

Structure (SMILES)	Potency
CC(C)(C)[C@]1(O)C[C@@H]2OC(=O)C[C@@]23C(=O)O[C@@H]2OC(=O)[C@H](O)C213 (stereo not given in full)	inactive
O=C(O)c1nn(Cc2ccc(Cl)cc2Cl)c2ccccc12	inactive
CC(=O)Nc1ccc(OC[C@](C)(O)C(=O)Nc2ccc([N+](=O)[O-])c(C(F)(F)F)c2)cc1	inactive
COC1(CS(=O)c2ccccc2)CCN(CCc2c[nH]c3ccc(F)cc23)CC1 (stereo not given)	inactive
CC1=C2C[C@@H]3[C@@H](CC=C4C[C@@H](O)CC[C@@]43C)[C@@H]2CC[C@]12O[C@H]1C[C@H](C)CN[C@H]1[C@H]2C	inactive
NCC1(CC(=O)O)CCCCC1	inactive
Cc1ncc(OC[C@@]2(c3cccc(F)c3)C[C@H]2C(=O)Nc2ccc(F)cn2)c(C)n1	inactive
Clc1ccccc1C(c1ccccc1)(c1ccccc1)n1cccn1	inactive
C[C@](O)(CS(=O)(=O)c1ccc(F)cc1)C(=O)Nc1ccc(C#N)c(C(F)(F)F)c1	inactive
COC[C@H]1OC(=O)c2coc3c2[C@@]1(C)C1=C(C3=O)C2CCC(=O)[C@@]2(C)C[C@H]1OC(C)=O (stereo not given in full)	inactive
COC[C@H]1OC(=O)c2coc3c2[C@@]1(C)C1=C(C3=O)[C@@H]2CC[C@H](O)[C@@]2(C)C[C@@H]1OC(C)=O	inactive
CN(C)CCN(C)CCc1ccc(Cl)c(Cl)c1	inactive
O=c1[nH]c2ccc(Cl)cc2c(N[C@@H]2CN3CCC2CC3)c1-c1nc2ccccc2[nH]1	0.148 µM (active)
CC(=O)N(C)c1cccc(-c2ccnc3c(C(=O)c4cccs4)cnn23)c1	inactive
C[C@@H]1CC[C@@]2(OC1)O[C@H]1C[C@H]3[C@@H]4CC=C5C[C@@H](O[C@@H]6O[C@H](CO)[C@@H](O[C@@H]7O[C@@H](C)[C@H](O)[C@@H](O)[C@@H]7O)[C@H](O)[C@@H]6O[C@@H]6O[C@@H](C)[C@H](O)[C@@H](O)[C@@H]6O)CC[C@]5(C)[C@@H]4CC[C@]3(C)[C@@H]1[C@H]2C	23.5 µM (active)
CCOC(=O)c1c(C(C#N)=CN)c2ccc(Cl)c(Cl)c2n1C	inactive
Oc1ccc2c3c1O[C@H]1c4[nH]c5c(c4C[C@@]4(O)[C@@H](C2)N(CC2CC2)CC[C@]314)C[C@@]1(O)[C@H]2Cc3ccc(O)c4c3[C@@]1(CCN2CC1CC1)[C@H]5O4	inactive
C[C@]12CC[C@H]3[C@@H](CCC4=CC(=O)CC[C@@]43C)[C@H]1CC[C@H]2O	inactive
Cc1cc(SCc2sc(-c3ccc(C(F)(F)F)c(F)c3)nc2C)ccc1OCC(=O)O	inactive
O=P1(NCCCl)OCCCN1CCCl (stereo not given)	inactive

Structure (SMILES)	Potency
c1cc2c(cc1[C@H]1OC[C@H]3[C@H]1CO[C@H]3c1ccc3c(c1)OCO3)OCO2	inactive
CC(N[C@H]1C[C@H]1c1ccccc1)c1ccc2c(c1)OCCO2 (stereo not given in full)	inactive
C#C[C@]1(O)C=C[C@@H]2[C@@H]3CCC4=CC(=O)CC[C@@H]4[C@H]3CC[C@@]21CC	inactive
C[C@]12CC[C@H]3[C@@H](CCC4=CC(=O)CC[C@@]43C)[C@H]1CC[C@H]2OC(=O)CCC1CCCC1	inactive
Cc1sc2c(c1C)C(c1ccc(Cl)cc1)=N[C@@H](CC(=O)OC(C)(C)C)c1nnc(C)n1-2	0.372 µM (active)
COc1cc(OC)c(OC)cc1C=O	inactive
CC(C)N[C@@H]1CCn2c(=O)[nH]c3cccc(c32)[C@@H]1O	inactive
COc1ccc(N(C(=O)Oc2c(C)cccc2C)c2ccnc(Nc3ccc(N4CCN(C)CC4)cc3)n2)c(OC)c1	inactive
CNC(=O)c1ccc(N2C(=S)N(c3ccc(C#N)c(C(F)(F)F)c3)C(=O)C23CCC3)cc1F	inactive
O=[N+]([O-])c1ncc[nH]1	inactive
O=C(O)CNC(=O)c1c(O)c2ccccc2n(Cc2ccccc2)c1=O	inactive
CC(C)N(CCNC(=O)CN1CCCC1=O)C(C)C	inactive
NC1=NC(=O)N2CC12 (stereo not given)	5.26 µM (active)
Fc1ccc(C(OCCN2CCN(CCCc3ccccc3)CC2)c2ccc(F)cc2)cc1	20.9 µM (active)
CC[C@@H]1[C@@H](C)O[C@@](O)([C@@H](C)[C@H](O)[C@H](C)[C@H]2OC(=O)C=CC=C[C@@H](C)[C@@H]([C@@H](C)[C@@H](O)[C@H](C)[C@@]3(O)C[C@H](O[C@H]4C[C@H](O)[C@H](O)[C@H](C)O4)[C@H](CC)[C@@H](C)O3)OC(=O)C=CC=C[C@@H]2C)C[C@H]1O[C@H]1C[C@H](O)[C@H](O)[C@H](C)O1	2.64 µM (active)
O=C(N[C@H]1CN2CCC1CC2)c1ccc(Cl)cc1	inactive
C[C@]12CCC(=O)C=C1CC[C@@H]1[C@H]3CC[C@](C)(O)[C@@]3(C)CC[C@@H]12	inactive
Cn1c(CCCC(=O)O)nc2cc(N(CCCl)CCCl)ccc21	inactive
CN1CCN(C(=O)O[C@H]2c3nccnc3C(=O)N2c2ccc(Cl)cn2)CC1	inactive
NC1CC1c1ccccc1 (stereo not given)	inactive
